Experimental findings from the supplement of paper PMC8699584 are described below.

Counter-ions that a name gives are not always drawn. ± gives the standard deviation of the averaged measurements.

For the test, the system named is Molm13. As to the kind of experiment: cell viability relative to DMSO control (bortezomib = 0%); higher = less growth inhibition. To be noted: 10 nM; 72 h. Put shortly: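 Cell viability was assessed by CellTiter-Glo luminescence. Acute myeloid leukemia cells were seeded at 1000 cells per well in 50 µL on a 384-well library of 679 compounds at a single 10 nM dose for 72 h. Per-plate linear regression set DMSO-treated cells at 100% and positive-control-treated cells at 0%.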
Usually cell viability stands for a read-out of living cells in per cent, often relative to untreated cells. For `CNC(=O)c1cc(Oc2ccc(NC(=O)Nc3cc(C(C)(C)C)nn3-c3ccc4ncccc4c3)c(F)c2)ccn1` [DCC-2036 (Rebastinib)], the cell viability was 95.7 ± 1.2%.

As to `CCS(=O)(=O)N1CC(CC#N)(n2cc(-c3ncnc4[nH]ccc34)cn2)C1`, the cell viability was 122 ± 31%. As to `N#CC(c1ccnc(NCCc2cccnc2)n1)c1nc2ccccc2s1` (stereo not given), the cell viability came to 105 ± 26%. As for `CCOc1cc(N2CCC(O)CC2)ccc1Nc1ncc2c(n1)N(C)c1ccccc1C(=O)N2C`, the figure is 98.8 ± 5.5%; as for `N#Cc1c(Oc2ccc(F)c(NC(=O)Cc3cccc(C(F)(F)F)c3)c2)ccc2nc(NC(=O)C3CC3)sc12`, 105 ± 12%; as for `COc1ccc2c3n(c(=NC(=O)c4cccnc4)nc2c1OC)CCN3`, 88.7 ± 7%. On to `C[C@@H]1O[C@@H](Oc2c(-c3cc(O)c(O)c(O)c3)oc3cc(O)cc(O)c3c2=O)[C@H](O)[C@H](O)[C@H]1O` [Myricetrin], for which the cell viability amounted to 89.1 ± 14%. As for `Cc1ncc(CCCN(C)C)cc1Nc1ncc2c(n1)-c1ccc(C(F)(F)F)cc1NC(=S)C2`, the figure is 100 ± 2.9%; as for `Cc1cc2c(F)c(Oc3ncnn4cc(OC[C@@H](C)OC(=O)[C@H](C)N)c(C)c34)ccc2[nH]1`, 101 ± 38%; as for `COc1cccc(-c2cc(=O)c3ccccc3o2)c1N`, 105 ± 10%. Regarding `O=C1C(Cl)=C(NCCN2CCOCC2)C(=O)c2ncccc21`, the cell viability was found to be 111 ± 23%. In the case of `CCCCNc1ncc(C(=O)NCc2ccc(-n3ccnc3)cc2)c(NC2CCC(O)CC2)n1` (stereo not given), the cell viability amounted to 103 ± 5.1%. As for `CCCS(=O)(=O)Nc1ccc(F)c(C(=O)c2c[nH]c3ncc(Cl)cc23)c1F`, the figure is 104 ± 8.2%.

In the case of `CN(C)C(=O)c1ccc(S(=O)(=O)c2ccc(NC(=O)[C@@](C)(O)C(F)(F)F)c(Cl)c2)cc1`, the cell viability was 97 ± 12%. As for `O=C(NCCCNc1nc(Nc2cccc(NC(=O)N3CCCC3)c2)ncc1I)c1cccs1`, the cell viability came to 95.7 ± 9.5%. As for `Cc1ccc(-n2nc(C(C)(C)C)cc2NC(=O)Nc2ccc(OCCN3CCOCC3)c3ccccc23)cc1` [Doramapimod], the figure is 95.877 ± 0.081%. The result for `CN(C)C/C=C/C(=O)Nc1cc2c(Nc3ccc(F)c(Cl)c3)ncnc2cc1O[C@H]1CCOC1` [Afatinib (BIBW2992) Dimaleate] reads 108 ± 11%. As for `N#Cc1ccc(COc2ccc(-c3cccc4nc(NC(=O)C5CC5)nn34)cc2)cn1` [GLPG0634 analogue], the figure is 107 ± 8.4%; as for `COc1ccc(Cl)c(Nc2nc3ccccc3nc2NS(=O)(=O)c2cccc(NC(=O)C(C)(C)N)c2)c1` [Pilaralisib (XL147)], 117 ± 4%.

On to `CC1(C)CC[C@]2(C(=O)O)CC[C@]3(C)C(=CC[C@@H]4[C@@]5(C)CC[C@H](O[C@@H]6O[C@H](C(=O)O)[C@@H](O)[C@H](O[C@@H]7OC[C@@H](O)[C@H](O)[C@H]7O)[C@H]6O)C(C)(C)[C@@H]5CC[C@]43C)[C@@H]2C1` [Momordin Ic], for which the cell viability was 87.4 ± 13%. The result for `CNC(=O)c1c(C)oc2cc(Oc3ncnc4cc(OC)c(OC)cc34)ccc12` [Fruquintinib] reads 103 ± 25%. In the case of `N#CC(=Cc1cc(Cl)cc(Cl)c1)c1cccnc1`, the cell viability stood at 116 ± 8.1%.

Take `O=C1NC(=O)/C(=C/c2ccc(-c3ccc(F)cc3O)o2)S1`: the cell viability worked out at 106 ± 2.7%. Consider `Cc1nc(NC(=O)N2CCC[C@@H]2C(N)=O)sc1-c1ccnc(C(C)(C)C(F)(F)F)c1` [BYL-719(Alpelisib)], for which the cell viability amounted to 113 ± 6.5%. Consider `O=C(Nc1ccc(OC(F)(F)F)cc1)c1sccc1NCc1ccnc2ccccc12`, for which the cell viability came to 111 ± 3.1%. As for `C=CC(=O)Nc1cccc(C)c1Nc1ncc2cc(-c3c(Cl)c(OC)cc(OC)c3Cl)ccc2n1`, the figure is 112 ± 22%. As for `COc1ccc(S(=O)(=O)Nc2ccccc2CN(C)C/C=C/c2ccc(Cl)cc2)cc1` [KN-92 (hydrochloride)], the figure is 129 ± 18%; as for `Cc1nc(Nc2ncc(C(=O)Nc3c(C)cccc3Cl)s2)cc(N2CCN(CCO)CC2)n1` [Dasatinib monohydrate], 80.8 ± 25%; as for `CCOC(=O)c1cnc2ccc(-c3cncc(NS(=O)(=O)c4ccccc4)c3)cn12`, 99.7 ± 8.9%. As for `CNC(=O)c1ccccc1Nc1nc(Nc2ccc(N3CCOCC3)cc2OC)ncc1Cl`, the figure is 90.55 ± 0.19%. In the case of `CNCCNS(=O)(=O)c1cccc2cnccc12` [H-8 (hydrochloride)], the cell viability stood at 106 ± 12%.

Take `C=CC(=O)Nc1cc(Nc2nccc(-c3c[nH]c4ccccc34)n2)c(OC)cc1N(C)CCN(C)C`: the cell viability was found to be 104 ± 7.9%. As for `Nc1nccc(Oc2ccc(NC(=O)c3c[nH]cc(-c4ccc(F)cc4)c3=O)cc2F)c1Cl`, the figure is 60.9 ± 5.7%; as for `COc1ccc2c(c1)c(C1=C(c3c[nH]c4ccccc34)C(=O)NC1=O)cn2CCCN(C)C`, 85.4 ± 2%. For the compound `CCN(CC)CC(=O)Nc1c(C)cccc1C` [Lidocaine Hydrochloride hydrate], the cell viability amounted to 111 ± 18%. As for `O=C1NC(=O)C(=Cc2ccc(-c3ccc(F)cc3)o2)S1` (stereo in doubt), the figure is 106 ± 12%; as for `C[C@@H]1O[C@@H](O[C@@H]2[C@@H](O)[C@H](OCCc3ccc(O)c(O)c3)O[C@H](CO)[C@H]2OC(=O)/C=C/c2ccc(O)c(O)c2)[C@H](O)[C@H](O)[C@H]1O` [Verbascoside], 89.4 ± 1.9%; as for `Cc1c(C)c2c(c(C)c1O)CC[C@@](C)(CCC[C@H](C)CCC[C@H](C)CCCC(C)C)O2` [Vitamin E], 93.3 ± 1.1%. The result for `N#CC(=Cc1ccc2[nH]ccc2c1)C(N)=C(C#N)C#N` reads 104 ± 20%; that for `COc1ccc2cc1Oc1ccc(cc1)C[C@H]1c3cc(c(OC)cc3CCN1C)Oc1c(O)c(OC)cc3c1[C@H](C2)N(C)CC3` [(+)-Fangchinoline], 116 ± 13%.
